Data published in PubChem BioAssay (Tox21).
Where “and” joins values, the source holds several entries; their conditions need not be identical. Equal entries are not always repeated. Inconclusive results are not listed. A number with no mark means an inactive call. Calls of active or inactive are those of the source. Calls come from the whole dose curve.

Assay: qHTS assay for small molecule agonists of the p53 signaling pathway - cell viability (AID 651633); note: nearly all actives have a fitted effect of over 30% in size;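 for activity change, negative = cytotoxicity: p53RE-bla HCT reporter cells with a stable beta-lactamase p53 reporter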
Conditions: p53RE-bla HCT-116 viability, ATP luminescence, 16 h; series mostly up to 83.3 µM; activity change, negative = cytotoxicity: at the top concentration
Procedure, shortened: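 p53RE-bla cells, seeded at 4,000 per well and rested 5 h at 37 C/5% CO2, received compounds in DMSO for 16 h at 37 C. CellTiter-Glo was then added, and luminescence was read after 30 min at room temperature to gauge cytotoxicity.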
% is set by controls: 0 for no effect and ±100 for the full control effect; potency is the fitted concentration of half-maximal effect.

SMILES | activity change, negative = cytotoxicity | Potency
C=CC(=C)CCC=C(C)C | 5.28% | 
Cn1cnc2ncnc(N)c21 | 11.9% | 
Cc1cccc(Br)c1 | 8.35% [at 95.3 µM] | 
CCCCCCCCCC(=O)N(C)C | 7.08% [at 95.3 µM] | 
[O]=[Zr] | -26% | 
CC(COC(=O)c1ccccc1)OC(=O)c1ccccc1 (configuration not stated) | -9.02% | 
CCOC(=O)COc1ccc(C)cc1 | 17.5% | 
Oc1c(Br)cc(Br)c2cccnc12 |  | 6.68 µM (active)
CCCCOC(=O)C(C)CC (configuration not stated) | 12.1% | 
CC1CCCNC1 (configuration not stated) | -5.81% | 
CCC(=O)OCCc1ccccc1 | 10.9% | 
O=C(c1ccccc1)c1cc(Cl)ccc1O | 9.26% | 
CC1(C)C(=O)N(Br)C(=O)N1Br | -9.36% | 
O=C(Nc1ccc(Cl)c(Cl)c1)c1cc(Cl)cc(Cl)c1O |  | 0.273 µM (active)
C/C=C/C(=O)Oc1c(CCCCCC(C)C)cc([N+](=O)[O-])cc1[N+](=O)[O-] |  | 15.4 µM (active)
C(=C/c1ccccc1)/c1ccccc1 | 5.97% [at 95.3 µM] | 
CCc1cccc(C)c1 | 12.7% [at 95.3 µM] | 
NC(=O)c1ccccc1N | 6.46% [at 95.3 µM] | 

SMILES | activity change, negative = cytotoxicity | Potency
CCCCCCCC/C=C\CCCCCCCC(=O)OCCOC(=O)CCCCCCC/C=C\CCCCCCCC | 5.8% [at 95.3 µM] | 
CC1=C(/C=C/C(C)=C/C=C/C(C)=C/C(=O)Nc2ccc(O)cc2)C(C)(C)CCC1 |  | 29.8 µM (active) and 62.7 µM (active)
CCC(C)(C)c1cc(O)c(C(C)(C)CC)cc1O |  | 43.3 µM (active)
Cc1cn[nH]c1 | 19.6% | 
O=C(Nc1ccc(Cl)cc1)Nc1ccc(Cl)c(C(F)(F)F)c1 |  | 26.6 µM (active)
Cc1c(C(=O)O)cccc1[N+](=O)[O-] | -18.1% [at 95.3 µM] | 
CC(=O)Oc1ccc(C2(c3ccc(OC(C)=O)cc3)Oc3ccccc3NC2=O)cc1 | -3.34% | 
CCCCCCCCCCCCCCNCCO | 13.8% | 
CCNc1nc(NC(C)CC)nc(OC)n1 (configuration not stated) | 8.8% | 
ClC/C=C\CCl | 23.5% [at 95.3 µM] | 
COC(=O)CC#N | -12.8% [at 95.3 µM] | 
O=C(O)c1cccc(Cl)n1 | 19.9% | 
C=CC(C)(CCC=C(C)C)OC(=O)/C=C/c1ccccc1 (configuration not stated) | 14.4% | 
COC(=O)NCCC[Si](OC)(OC)OC | 20.3% | 
O=C(O)CC(=O)O | 12.8% | 
C1CC(COCC2CO2)CCC1COCC1CO1 (configuration not stated) | 20.1% | 
CC(C)=C1CC[C@@H](C)CC1=O | 34.2% | 
CCCCCCCCCCCCCCCC | 5.37% | 

Assay: qHTS assay for small molecules that induce genotoxicity in human embryonic kidney cells expressing luciferase-tagged ATAD5 - cell viability (AID 651634); note: nearly all actives have a fitted effect of over 25% in size
Conditions: HEK293T ATAD5-luc cells viability, CellTiter-Fluor, 15.5 h; series mostly up to 83.3 µM; activity, negative = cytotoxicity: at the top concentration
Procedure, shortened: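 Cells (HEK293T, luciferase-tagged ATAD5) are seeded at 2,000 per well, dosed with compound or DMSO vehicle, and incubated 15.5 hr at 37C and 5% CO2. CellTiter-Fluor is added for 30 min before fluorescence is measured.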

SMILES | activity, negative = cytotoxicity | Potency
C=CC(=C)CCC=C(C)C | 21.5% | 
Cn1cnc2ncnc(N)c21 | 8.39% | 
Cc1cccc(Br)c1 | 11.7% [at 95.3 µM] | 
CCCCCCCCCC(=O)N(C)C | -5.35% [at 95.3 µM] | 
[O]=[Zr] | -16.5% | 
CC(COC(=O)c1ccccc1)OC(=O)c1ccccc1 (configuration not stated) | 24.4% | 
CCOC(=O)COc1ccc(C)cc1 | -11% | 
Oc1c(Br)cc(Br)c2cccnc12 | -18.2% | 
CCCCOC(=O)C(C)CC (configuration not stated) | 17.3% | 
CC1CCCNC1 (configuration not stated) | 9.67% | 
CCC(=O)OCCc1ccccc1 | 14.4% | 
O=C(c1ccccc1)c1cc(Cl)ccc1O | -10.8% | 
CC1(C)C(=O)N(Br)C(=O)N1Br | -5.84% | 
O=C(Nc1ccc(Cl)c(Cl)c1)c1cc(Cl)cc(Cl)c1O |  | 4.86 µM (active)
C/C=C/C(=O)Oc1c(CCCCCC(C)C)cc([N+](=O)[O-])cc1[N+](=O)[O-] |  | 19.3 µM (active)
C(=C/c1ccccc1)/c1ccccc1 | 4.31% [at 95.3 µM] | 
CCc1cccc(C)c1 | 17.6% [at 95.3 µM] | 
NC(=O)c1ccccc1N | -24.1% [at 95.3 µM] | 

SMILES | activity, negative = cytotoxicity | Potency
CCCCCCCC/C=C\CCCCCCCC(=O)OCCOC(=O)CCCCCCC/C=C\CCCCCCCC | -15.8% [at 95.3 µM] | 
CC1=C(/C=C/C(C)=C/C=C/C(C)=C/C(=O)Nc2ccc(O)cc2)C(C)(C)CCC1 |  | 23.7 µM (active) and 28 µM (active)
CCC(C)(C)c1cc(O)c(C(C)(C)CC)cc1O |  | 48.6 µM (active)
Cc1cn[nH]c1 | 23.7% | 
O=C(Nc1ccc(Cl)cc1)Nc1ccc(Cl)c(C(F)(F)F)c1 |  | 13.3 µM (active)
Cc1c(C(=O)O)cccc1[N+](=O)[O-] | 12.1% [at 95.3 µM] | 
CC(=O)Oc1ccc(C2(c3ccc(OC(C)=O)cc3)Oc3ccccc3NC2=O)cc1 | -20.9% | 
CCCCCCCCCCCCCCNCCO | 38.4% | 
CCNc1nc(NC(C)CC)nc(OC)n1 (configuration not stated) | 2.91% | 
ClC/C=C\CCl | 10.5% [at 95.3 µM] | 
COC(=O)CC#N | 14.4% [at 95.3 µM] | 
O=C(O)c1cccc(Cl)n1 | 11% | 
C=CC(C)(CCC=C(C)C)OC(=O)/C=C/c1ccccc1 (configuration not stated) | -7.6% | 
COC(=O)NCCC[Si](OC)(OC)OC | 8.51% | 
O=C(O)CC(=O)O | -1.07% | 
C1CC(COCC2CO2)CCC1COCC1CO1 (configuration not stated) | 23.8% | 
CC(C)=C1CC[C@@H](C)CC1=O | -11.1% | 
CCCCCCCCCCCCCCCC | 12.5% | 
